# Experimental data from PubChem BioAssay (NCI).
# “And” between values parts separate entries of the source, which are not always exact repeats. Equal values may be shown once. This is part of a sample that, as a whole, favours compounds with a hit. Of some 83,000 tested, about 20% had one in any assay.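 96-well plates, one dose, 48 hours. Percent growth reported; active if below 10.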 The source made the active and inactive calls.
# Test system: MDA-MB-468 breast
# Test: NCI-60 one-dose screen, 48 h (100 = growth as untreated, 0 = no growth, -100 = all killed)
# Settings: 10 µM unless noted
row,SMILES,growth
1,O=[N+]([O-])c1cnc(N2CCN(CC3CC3)CC2)nc1N1CCN(CC2CC2)CC1,76.9% (inactive)
2,COc1ccc(-c2nsc3c2NC(=O)CC3c2ccc(Cl)cc2)cc1 (stereo not given),58.7% (inactive)
3,Nc1nc(-c2cccc(Br)c2)cc(-c2cc3ccccc3oc2=O)n1,91.8% (inactive)
4,COC(=O)/C(=C\c1ccc(OC)cc1)C(=O)N1c2ccccc2Sc2ccccc21,76.1% (inactive)
5,O=C(CCCCC1CCSS1)Nc1ncnc2n[nH]c(-c3ccc(Oc4ccccc4)cc3)c12 (stereo not given),95.9% (inactive)
6,CN(C)CCCn1c2c(c3cc(-c4cccc(S(N)(=O)=O)c4)ccc3c1=O)C(=O)c1ccccc1-2,88.5% (inactive)
7,COc1ccc(Cn2cc3c(c2-c2ccccc2)CCc2cncnc2-3)cc1,32.5% (inactive)
8,O=C(O)C1C2CC3C(OC(=O)C31)C2Br (stereo not given),93.2% (inactive) and 72.3% (inactive)
9,CC(O)Cc1c[nH]c(=O)[nH]c1=O (stereo not given),121% (inactive)
10,Oc1ccccc1/C=N\NC(=S)Nc1ccc(F)cc1,2.61% (active)
11,CCCCCCCCCCCCCCCC1=NCC[N+]1(CCO)CCO,55.2% (inactive)
12,Cc1cnc(N)nc1OCCNC(=O)c1cccc(-c2ccc(S(=O)(=O)Nc3ccc4c(c3)N(C(=O)C3CC3)CCC4)cc2)c1,36.8% (inactive)
13,NCCNc1nc2ccccc2c2c(=O)c3cccc(F)c3sc12,70.6% (inactive)
14,CCNc1nc(S(=O)(=O)CC)nc2ccccc12,76.4% (inactive)
15,O=C(Nc1ccncc1)C(=O)c1cn(S(=O)(=O)c2ccc(Oc3ccccc3)cc2)c2ccccc12,55.4% (inactive)
16,CCc1cc(C)cc(O)c1,94.7% (inactive)
17,O=C(Cc1ccc(/C=C/C(=O)c2ncc[nH]2)cc1)Nc1ccc(S(F)(F)(F)(F)F)cc1,52.7% (inactive)
18,COc1ccc(-c2nc(/C=C3\C(=O)N(C)c4ccccc43)c3ccccn23)cc1,98.5% (inactive)
19,O=C(Nc1ccccc1)c1sc(-c2ccccc2)cc1O,107% (inactive)
20,O=C1/C(=C/c2ccc(O)cc2)COc2ccc(O)cc21,100% (inactive)

row,SMILES,growth
1,NC(=S)NN=C1CCCCC1,26.4% (inactive)
2,CN1C(=O)N(C)C2C1NN=c1s/c(=C\C=C\c3ccccc3)c(=O)n12 (stereo not given),13.9% (inactive)
3,CCCCNCC(=O)Nc1ccc(C(=O)OCC)cc1,103% (inactive)
4,CC(/C=N/N1C(=O)c2ccccc2C1=O)c1ccccc1 (stereo not given),95.9% (inactive)
5,c1ccc2c(c1)Oc1ccccc1C2C1c2ccccc2Oc2ccccc21,107% (inactive)
6,CCN1C(=S)N(CC)C2C1N=C(SC)N2/N=C/C=C/c1ccccc1[N+](=O)[O-] (stereo not given),99.8% (inactive)
7,CSc1ncc(C)c(Nc2ccc(Cl)cc2)n1,129% (inactive)
8,COc1ccc(Nc2cc(Cl)ccc2C(=O)O)cn1,95.8% (inactive)
9,COc1ccc(/C=C2/SC(=S)NC2=O)c(OC)c1OC,65.4% (inactive)
10,CCCN1C(=O)N(CCC)C2C1NC(=S)N2/N=C/C=C/c1ccccc1OC (stereo not given),1.14% (active)
11,CCN(CC)CCNC(=O)c1cn2ncnc(Oc3ccc(NC(=O)Nc4ccc(Cl)c(C(F)(F)F)c4)cc3)c2c1C,-80.7% (active)
12,O=C(/C=C\c1ccc(Cl)c(Cl)c1)c1ccccc1,79.8% (inactive)
13,CCOc1ccc(C(=O)Nc2ncc(Cc3ccc(F)cc3)s2)cc1,31.9% (inactive)
14,CC(=C(c1ccc(OCCN(C)C)cc1)c1ccc(OCCN(C)C)cc1)c1ccc(Cl)cc1,-81.1% (active)
15,N#Cc1ncc(-c2cc(F)c(F)c(F)c2)c(NC2CCCCCC2)n1,87.6% (inactive)
16,Nc1nc(N)nc(N2CCCCC2)n1,124% (inactive)
17,O=C(NNC(=O)c1ccc([N+](=O)[O-])cc1)c1ccc([N+](=O)[O-])cc1,109% (inactive)
18,CCCOc1ccc2c(c1)CC[C@@H]1[C@@H]2CC[C@@]2(C)[C@H]1CC[C@]2(C)O,59.8% (inactive)
19,CCCCCC(=C/c1ccccc1)/C=N/N=C(N)N,-87.4% (active)
20,CCc1cccc2c3c(sc12)C(c1ccc(OC)cc1)C(C#N)=C(/N=C/c1ccc(Cl)cc1)O3 (stereo not given),-6.83% (active)
